Screens: PubChem BioAssay, National Center for Advancing Translational Sciences (NCATS)
Compounds with a hit are over-represented: about 6.9% of the library has one in this group of screens.
S-ASM inh: Inhibitors of Secretory Acid Sphingomyelinase (S-ASM): qHTS; Sphingomyelin phosphodiesterase (Homo sapiens), P17405; placental ASM, HMU-PC fluorogenic substrate, 60 min; Potency, µM (highest dose often 57.5 µM), inactives show top-dose activity change, negative = inhibition, usual class: inhibitors; 340,000 compounds, 0.006% hits; AID 504937, 2011; further: potency means the concentration at half of the fitted maximal effect
Target sequence (P17405 47-631 limits assumed): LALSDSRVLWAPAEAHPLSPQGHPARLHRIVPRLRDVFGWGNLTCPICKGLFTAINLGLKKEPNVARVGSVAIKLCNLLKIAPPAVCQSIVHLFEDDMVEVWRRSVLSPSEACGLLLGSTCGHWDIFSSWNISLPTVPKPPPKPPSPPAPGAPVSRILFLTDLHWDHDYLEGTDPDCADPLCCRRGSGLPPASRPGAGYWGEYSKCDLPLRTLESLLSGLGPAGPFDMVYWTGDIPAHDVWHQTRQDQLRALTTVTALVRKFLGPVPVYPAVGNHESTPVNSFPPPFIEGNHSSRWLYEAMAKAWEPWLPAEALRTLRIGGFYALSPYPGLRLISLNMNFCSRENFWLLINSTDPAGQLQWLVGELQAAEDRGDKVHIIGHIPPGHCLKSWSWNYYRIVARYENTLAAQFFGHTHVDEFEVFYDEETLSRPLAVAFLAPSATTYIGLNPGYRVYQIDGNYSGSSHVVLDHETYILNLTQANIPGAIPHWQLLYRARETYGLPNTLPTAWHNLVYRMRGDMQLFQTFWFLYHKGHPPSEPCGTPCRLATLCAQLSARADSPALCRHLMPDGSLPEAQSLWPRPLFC
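qHTS format. ASM enzyme prepared from human placenta hydrolyses the fluorogenic substrate HMU-PC0 (9 uM final) over 60 min at 37 °C after a 10 min compound preincubation.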
KB-V1 cytotox: qHTS assay for MDR1-selective chemotherapeutics: Primary screen using the drug-selected MDR subline cells KB-V1. KB-V1 MDR cells viability, CellTiter-Glo, 72 h. Potency, µM (titrated, usually from 46.1 µM), usual class: cytotoxic. 400,000 compounds, 3.4% hits. AID 1347076, 2019; further: potency means the concentration at half of the fitted maximal effect; on the % scale 0 is the no-effect control and ±100 the full control effect; nearly all actives have a fitted effect of over 60% in size
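Compound-treated KB-V1 multidrug-resistant cells, 72 h, 37 degrees C; viability by CellTiter-Glo. Fitted qHTS curves give the values.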
Giardia kill: Small Molecules that selectively kill Giardia lamblia: qHTS; Giardia lamblia trophozoite viability; activity change, % at 7.66 µM, hits read low; 340,000 compounds, 0.15% hits; AID 540267, 2011; in the data active means activity change below about -80%; inconclusive means between about -30% and that limit;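 further: parasites exposed to compound for two days anaerobically before the ATP read; on the % scale 0 is the no-effect control and ±100 the full control effect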
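Anaerobic 48 hrs incubation at 37 deg C of 100 trophozoites/well with test compounds; ATPLite 1-Step luminescence, 15-30 min RT, reports cellular ATP as viability.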
KB-3-1 cytotox: qHTS assay for MDR1-selective chemotherapeutics: Primary screen using the parental adenocarcinoma cell KB-3-1 | KB-3-1 viability, CellTiter-Glo ATP luminescence, 72 h | Potency, µM (doses to about 46.1 µM), usual class: cytotoxic | 400,000 compounds, 1.4% hits | AID 1347075, 2019; further: potency means the concentration at half of the fitted maximal effect; on the % scale 0 is the no-effect control and ±100 the full control effect; nearly all actives have a fitted effect of over 60% in size
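Multi-concentration cytotoxicity screen in KB-3-1 cells grown in DMEM lacking phenol red with 10% FBS. After 72 h at 37 °C with compound, ATP-dependent luminescence was recorded.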
SW480 rereplic: A quantitative high throughput screen for small molecules that induce DNA re-replication in SW480 colon adenocarcinoma cells; SW480 DNA re-replication, Hoechst DNA content imaging, 48 h; Potency, µM (series often up to 46.1 µM), for the others: top-dose re-replication activation, hits mostly activators; 340,000 compounds, 1.8% hits; AID 624297, 2012; further: potency means the concentration at half of the fitted maximal effect; % of control where 0% means no effect; nearly all actives have a fitted effect of over 55% in size
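Hoechst fluorescence of nuclei (405 nm excitation, 500-530 nm emission) measured by plate-scanning imager after 48 hr compound exposure at 37 C; re-replication scored as increased number of nuclei with elevated intensity.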
MCF10A rereplic: A quantitative high throughput screen for small molecules that induce DNA re-replication in MCF 10a normal breast cells; MCF 10A DNA re-replication, Hoechst nuclear intensity, 48 h; Potency, µM (titrated, usually from 46.1 µM), without a hit: at the top dose activity, positive = re-replication, most hits filed as activators; 350,000 compounds, 2.9% hits; further: potency means the concentration at half of the fitted maximal effect; % of control where 0% means no effect; nearly all actives have a fitted effect of over 50% in size
* = called active by the depositor. Unless noted, the call rests on the fitted dose curve; in most records, active means well fitted curve in the direction sought with a large enough effect; inconclusive means small, poorly fitted or top-dose-only effect, or another doubt; inactive means no such curve, though single readings can be large; an effect the other way counts as inactive or inconclusive.

Screening Cc1oc(-c2ccccc2)nc1CNS(=O)(=O)c1ccc(Cl)cc1 returned KB-V1 cytotox inactive and KB-3-1 cytotox inactive.
Cn1c2ccccc2c2c(C(=O)N3CCN(c4ccc(F)cc4)CC3)cn(C3CCCCC3)c(=O)c21 was read as KB-V1 cytotox inactive and KB-3-1 cytotox inactive.
`CCOc1ccc(/C=N/Nc2cc(N3CCOCC3)ncn2)c(O)c1` gave KB-V1 cytotox inactive and KB-3-1 cytotox inconclusive.
`CC(C)[C@@H](CO)NC(=O)c1ccc2c3n(nc2c1)-c1ccccc1CO3` gave S-ASM inh 12.6%, KB-V1 cytotox inactive, Giardia kill inconclusive, KB-3-1 cytotox inactive, SW480 rereplic -6.2% and MCF10A rereplic -0.7%.
Screening CCOc1ccc(C2c3cc(OC)c(OC)cc3CC(=O)N2c2ccc(OC)cc2)cc1 (centres undefined) returned S-ASM inh -10.7%, KB-V1 cytotox inconclusive, Giardia kill -2.9, KB-3-1 cytotox 18.4µM*, SW480 rereplic 14.6µM* and MCF10A rereplic 124.0%.
Screening COc1ccc(NC(NC(=O)c2ccc(OC)cc2)C(Cl)(Cl)Cl)cc1 (centres undefined) returned S-ASM inh -1.9%, KB-V1 cytotox inconclusive, Giardia kill 0.1, KB-3-1 cytotox inactive, SW480 rereplic 0.2% and MCF10A rereplic 1.6%.
Screening Cc1ccc(C(=O)NCC(c2ccc3c(c2)OCO3)N2CCN(C)CC2)cc1C (centres undefined) returned KB-V1 cytotox inactive and KB-3-1 cytotox inactive.
Screening Cc1ccc(-n2c(C)cc(/C=C3/SC(=O)N(CC(=O)N4CCOCC4)C3=O)c2C)nc1 returned S-ASM inh 29.2%, KB-V1 cytotox inactive, Giardia kill -10.0, KB-3-1 cytotox inactive, SW480 rereplic 18.4µM* and MCF10A rereplic 1.9%.
Screening Cc1cccc(NC(=O)CCNS(=O)(=O)c2cccc3nonc23)c1C returned S-ASM inh -0.4%, KB-V1 cytotox inactive, Giardia kill 31.9, KB-3-1 cytotox inactive, SW480 rereplic -3.5% and MCF10A rereplic 1.2%.
For CC(=O)Nc1sc2c(c1-c1nc3ccccc3s1)CN(C(C)C)CC2 the results were S-ASM inh 12.7%, KB-V1 cytotox inconclusive, Giardia kill 7.3, KB-3-1 cytotox inconclusive, SW480 rereplic 2.59µM* and MCF10A rereplic inconclusive.
`Cc1cc(C(F)F)n2nc(C(=O)Nc3sc4c(c3C#N)CCC4)nc2n1` gave S-ASM inh -3.4%, KB-V1 cytotox 20.6µM*, Giardia kill 34.1, KB-3-1 cytotox inactive, SW480 rereplic 14.9% and MCF10A rereplic -33.6%.
`O=C(Nn1c(COc2ccccc2)nc2ccccc2c1=O)C(Cl)(Cl)Cl` gave S-ASM inh -2.3%, KB-V1 cytotox inactive, Giardia kill -19.5, KB-3-1 cytotox inactive, SW480 rereplic 18.4µM* and MCF10A rereplic inconclusive.
For COc1ccccc1N1CCN(Cc2ccc(C(=O)O)cc2)CC1 the results were S-ASM inh 0.3%, KB-V1 cytotox inconclusive, Giardia kill 7.1, KB-3-1 cytotox inactive, SW480 rereplic -6.3% and MCF10A rereplic 9.9%.
`CC(C)c1ccc2c(c1)[C@H]1OCC[C@H]1[C@@H](c1cccs1)N2` gave S-ASM inh -1.6%, KB-V1 cytotox 2.31µM*, Giardia kill -16.2, KB-3-1 cytotox 6.51µM*, SW480 rereplic 9.2µM* and MCF10A rereplic 7.31µM*.
Screening COc1ccc(CCNC(=O)CCCn2c(=O)c3ccccc3n(Cc3ccccc3C)c2=O)cc1OC returned KB-V1 cytotox inactive and KB-3-1 cytotox inactive.
Screening COc1ccc(-c2ccc3c(N)c(C(=O)Nc4ccc(C)cc4C)sc3n2)cc1OC returned KB-V1 cytotox inactive and KB-3-1 cytotox inactive.
